# Laboratory results as given in PubChem BioAssay (NCATS).
# “And” between values parts separate entries of the source, which are not always exact repeats. Equal entries are not always repeated. Inconclusive results are not listed. A number with no mark means an inactive call. The source made the active and inactive calls. Calls follow the shape of the dose curve; as a rule, active = well fitted inhibition curve with a large enough effect; inconclusive = small, poorly fitted or top-dose-only effect; inactive = flat fitted curve, though single readings scatter.
# How the values were obtained:
# [1] = test system: CRL-7250; experiment: Cytotoxic Profiling of Annotated Libraries Using Quantitative High-Throughput Screening (AID 1296008); conditions: Five cell lines viability, CellTiter-Glo ATP luminescence, 48-72 h; max response: stronger effect = lower value; also: potency is read from the fitted curve at half-maximal effect; as to max response: % is scaled to controls: 0 for no effect and ±100 for the full control effect
# Outline: (§1)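 Cytotoxicity was measured as CellTiter-Glo ATP luminescence, read after 10 min at room temperature. Compound treatment of the cells lasted 48 or 72 hr at 37 degrees Celsius in a qHTS format.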
# [2] = test system: HEK293; experiment: as above; conditions: Five cell lines viability, CellTiter-Glo ATP luminescence, 48-72 h; max response: stronger effect = lower value
# Outline: as §1
# [3] = test system: ECU; experiment: qHTS profiling for inhibitors of Plasmodium falciparum proliferation (AID 504749);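 also: 0% = DMSO vehicle and full inhibition = artemisinin control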; conditions: P. falciparum in erythrocytes, SYBR Green DNA, 72 h; series mostly up to 28.7 µM
# Outline: (§2)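 In a 72 h erythrocytic culture (37 C, humidified, 5% CO2) at 2.5% hematocrit and 0.3% starting parasitemia, compounds were tested; SYBR Green I in detergent lysis buffer stained parasite DNA overnight.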
# [4] = test system: FAB9; experiment: as above; conditions: P. falciparum in erythrocytes, SYBR Green DNA, 72 h; series mostly up to 28.7 µM
# Outline: as §2
# [5] = test system: GB4; experiment: as above; conditions: P. falciparum in erythrocytes, SYBR Green DNA, 72 h; series mostly up to 28.7 µM
# Outline: as §2
# [6] = test system: HB3; experiment: as above; conditions: P. falciparum in erythrocytes, SYBR Green DNA, 72 h; series mostly up to 28.7 µM
# Outline: as §2
# [7] = test system: ICS; experiment: as above; conditions: P. falciparum in erythrocytes, SYBR Green DNA, 72 h; series mostly up to 28.7 µM
# Outline: as §2
# [8] = test system: JCK; experiment: as above; conditions: P. falciparum in erythrocytes, SYBR Green DNA, 72 h; series mostly up to 28.7 µM
# Outline: as §2
# [9] = test system: N140; experiment: as above; conditions: P. falciparum in erythrocytes, SYBR Green DNA, 72 h; series mostly up to 28.7 µM
# Outline: as §2
# [10] = test system: P93_24; experiment: as above; conditions: P. falciparum in erythrocytes, SYBR Green DNA, 72 h; series mostly up to 28.7 µM
# Outline: as §2
# [11] = test system: P94_40; experiment: as above; conditions: P. falciparum in erythrocytes, SYBR Green DNA, 72 h; series mostly up to 28.7 µM
# Outline: as §2
# [12] = test system: PAD; experiment: as above; conditions: P. falciparum in erythrocytes, SYBR Green DNA, 72 h; series mostly up to 28.7 µM
# Outline: as §2
# [13] = test system: PC15; experiment: as above; conditions: P. falciparum in erythrocytes, SYBR Green DNA, 72 h; series mostly up to 28.7 µM
# Outline: as §2
# [14] = test system: PC26; experiment: as above; conditions: P. falciparum in erythrocytes, SYBR Green DNA, 72 h; series mostly up to 28.7 µM
# Outline: as §2
# [15] = test system: PC49; experiment: as above; conditions: P. falciparum in erythrocytes, SYBR Green DNA, 72 h; series mostly up to 28.7 µM
# Outline: as §2
# [16] = test system: SC27B; experiment: as above; conditions: P. falciparum in erythrocytes, SYBR Green DNA, 72 h; series mostly up to 28.7 µM
# Outline: as §2
# [17] = test system: TAB109; experiment: as above; conditions: P. falciparum in erythrocytes, SYBR Green DNA, 72 h; series mostly up to 28.7 µM
# Outline: as §2
# [18] = test system: TAB113; experiment: as above; conditions: P. falciparum in erythrocytes, SYBR Green DNA, 72 h; series mostly up to 28.7 µM
# Outline: as §2
# [19] = test system: TAB165; experiment: as above; conditions: P. falciparum in erythrocytes, SYBR Green DNA, 72 h; series mostly up to 28.7 µM
# Outline: as §2
# [20] = test system: W2; experiment: as above; conditions: P. falciparum in erythrocytes, SYBR Green DNA, 72 h; series mostly up to 28.7 µM
# Outline: as §2
# Also: nearly all actives have a fitted effect of over 60% in size.
compound,measurement,setting,value
CCOC(=O)[C@H](CCc1ccccc1)N[C@@H](C)C(=O)N1Cc2ccccc2C[C@H]1C(=O)O,max response,[1],-9.56%
O=C(OCC(O)CO)c1ccccc1Nc1ccnc2cc(Cl)ccc12 (stereo not drawn),outcome,[1],inactive
CNC(=O)CN(CCN(CCN(CC(=O)[O-])CC(=O)NC)CC(=O)[O-])CC(=O)[O-].O.[Gd+3],outcome,[1],inactive
same,outcome,[2],inactive
Oc1cc(O)c2c(c1)O[C@H](c1ccc(O)c(O)c1)[C@H](O)C2,max response,[1],-5.79%
same,outcome,[2],inactive
O=C1OC2(c3ccc(O)cc3Oc3cc(O)ccc32)c2ccccc21,max response,[1],-1.47%
same,max response,[2],-1.16%
C[n+]1c2cc(N)ccc2cc2ccc(N)cc21 (tested in a mixture with another compound),Potency,[1],6.68 µM (active)
same,Potency,[2],3.35 µM (active)
Cc1ccc(Nc2c(F)cccc2Cl)c(CC(=O)O)c1,outcome,[1],inactive
same,max response,[2],2.42%
CCCC(=O)O[C@]1(C(=O)CO)CC[C@H]2[C@@H]3CCC4=CC(=O)CC[C@]4(C)[C@H]3[C@@H](O)C[C@@]21C,max response,[1],-24.4%
same,outcome,[2],inactive
C/C=C(/C(=C/C)c1ccc(O)cc1)c1ccc(O)cc1,max response,[1],1.03%
C[C@]12CC[C@H]3[C@@H](CCC4=CC(=O)CC[C@@]43C)[C@@H]1CC[C@@H]2C(=O)CO,max response,[1],-11.9%
NC[C@H]1O[C@H](O[C@H]2[C@H](O[C@@H]3O[C@H](CO)[C@@H](O)[C@H]3O)C(O)[C@H](N)C[C@@H]2N)[C@H](N)[C@@H](O)[C@@H]1O (stereo partly drawn),max response,[1],-0.227%
same,max response,[2],0.11%
C=C1C[C@H]2[C@@H]3C=C(C)C4=CC(=O)CC[C@]4(C)[C@H]3CC[C@]2(C)[C@@]1(OC(C)=O)C(C)=O,max response,[1],1.09%
COc1cc(C=C2CCC/C(=C\c3ccc(O)c(OC)c3)C2=O)ccc1O,Potency,[1],15 µM (active)
Cc1ccccc1C(=O)Nc1ccc(C(=O)N2CCCC(N(C)C)c3ccccc32)cc1 (stereo not drawn),Potency,[1],23.7 µM (active)
same,Potency,[2],3.35 µM (active) and 5.8 µM (active)
CN(C)CC/C=C1/c2ccccc2COc2ccc(CC(=O)O)cc21,max response,[1],2.78%
same,max response,[2],1.17%
CN(C/C=C/c1ccccc1)Cc1cccc2ccccc12,Potency,[1],26.6 µM (active)
C[C@H](CCC(=O)O)[C@H]1CC[C@H]2[C@@H]3C(=O)C[C@@H]4CC(=O)CC[C@]4(C)[C@H]3CC(=O)[C@]12C,max response,[1],-5.31%
same,outcome,[2],inactive
COc1cccc2c1C(=O)c1c(O)c3c(c(O)c1C2=O)C[C@@](O)(C(=O)CO)C[C@@H]3O[C@H]1C[C@H](N)[C@H](O)[C@H](C)O1,Potency,[1],1.33 µM (active)
same,Potency,[2],0.266 µM (active)
CC1(C)OC[C@@H](COC(=O)CCc2ccc(OC[C@@H](O)CNCCNC(=O)N3CCOCC3)cc2)O1,outcome,[1],inactive
same,outcome,[2],inactive
NC[C@H]1O[C@H](O[C@H]2[C@H](O)[C@@H](O[C@H]3O[C@H](CO)[C@@H](O)[C@H](N)[C@H]3O)[C@H](N)C[C@@H]2N)[C@H](N)[C@@H](O)[C@@H]1O,max response,[1],-9.82%
same,max response,[2],-0.173%
CCCCS(=O)(=O)N[C@@H](Cc1ccc(OCCCCC2CCNCC2)cc1)C(=O)O,max response,[1],-2.86% and 2.79%
same,max response,[2],-5.53% and -1.56%
Cc1nc2n(c(=O)c1CCN1CCC(c3noc4cc(F)ccc34)CC1)CCC[C@H]2O,max response,[1],-3.73%
same,outcome,[1],inactive
same,max response,[2],-1.89%
same,outcome,[2],inactive
C[C@]12CCC(=O)C=C1[C@@H]1C[C@@H]1[C@H]1[C@@H]3[C@@H]4C[C@@H]4[C@@]4(CCC(=O)O4)[C@@]3(C)CC[C@@H]12,outcome,[1],inactive
CC1(C)O[C@@H]2C[C@H]3[C@@H]4CCC5=CC(=O)CC[C@]5(C)[C@@]4(F)[C@@H](O)C[C@]3(C)[C@]2(C(=O)CCl)O1,max response,[1],2.38%
CC(C)n1nc(-c2cc3cc(O)ccc3[nH]2)c2c(N)ncnc21,Potency,[1],376 nM (active) and 461 nM (active)
same,Potency,[2],1.33 µM (active) and 1.46 µM (active)
C[C@]12C=CC(=O)C=C1[C@@H](F)C[C@@H]1[C@@H]2[C@@H](O)C[C@@]2(C)[C@H]1CC[C@]2(O)C(=O)CO,max response,[1],1.95%
same,max response,[2],-9.41%
CC1(C)O[C@@H]2C[C@H]3[C@@H]4C[C@H](F)C5=CC(=O)C=C[C@]5(C)[C@H]4[C@@H](O)C[C@]3(C)[C@]2(C(=O)CO)O1,max response,[1],-27.4%
same,max response,[2],-23.8%
CC(=O)[C@H]1CC[C@H]2[C@@H]3C[C@H](C)C4=CC(=O)CC[C@]4(C)[C@H]3[C@@H](O)C[C@]12C,outcome,[1],inactive
COC(=O)CCc1ccc(OCC(O)CNC(C)C)cc1 (stereo not drawn),max response,[1],-4.17% and 4.01%
same,max response,[2],1.57% and 1.48%
CC(=O)O[C@]1(C(C)=O)CC[C@H]2[C@@H]3C[C@H](C)C4=CC(=O)CC[C@]4(C)[C@H]3CC[C@@]21C,outcome,[1],inactive
same,Potency,[2],15 µM (active)
COc1cc2c(cc1OC)[C@@H]1CC(=O)[C@@H](CC(C)C)CN1CC2,max response,[1],-4.44%
CCCCC(=O)O[C@]1(C(=O)CO)CC[C@H]2[C@@H]3CCC4=CC(=O)CC[C@]4(C)[C@H]3[C@@H](O)C[C@@]21C,outcome,[1],inactive
same,max response,[2],3.34%
CC(=O)Oc1ccc2c(c1)CC[C@@H]1[C@@H]2CC[C@]2(C)[C@@H](O)CC[C@@H]12,max response,[1],-2.1%
Cc1cc2c(cc1CC(=O)c1sccc1S(=O)(=O)Nc1onc(C)c1Cl)OCO2,max response,[1],-5.35% and 2.32%
same,outcome,[2],inactive
CN1[C@@H]2CC[C@H]1CC(OC(=O)c1c[nH]c3ccccc13)C2 (stereo partly drawn),max response,[1],-2.71%
same,outcome,[1],inactive
same,max response,[2],4.73%
same,outcome,[2],inactive
CC1(C)O[C@@H]2[C@@H](CO[C@@]3(COS(N)(=O)=O)OC(C)(C)O[C@@H]23)O1,max response,[1],-9.34%
same,outcome,[2],inactive
C=C1C(=C/C=C2\CCC[C@]3(C)[C@@H]([C@H](C)/C=C/[C@@H](O)C4CC4)CC[C@@H]23)C[C@@H](O)C[C@@H]1O,outcome,[1],inactive
CC(=O)OCC(=O)[C@@]1(O)[C@H](C)C[C@H]2[C@@H]3CCC4=CC(=O)C=C[C@]4(C)[C@@]3(F)[C@@H](O)C[C@@]21C,max response,[1],0.495% and 1.45%
same,max response,[2],-2.05%
same,outcome,[2],inactive
CN1CCC[C@@H]1c1cccnc1,Potency,[3],inactive
same,Potency,[4],inactive
same,Potency,[5],inactive
same,Potency,[6],inactive
same,Potency,[7],inactive
same,Potency,[8],inactive
same,Potency,[9],inactive
same,Potency,[10],inactive
same,Potency,[11],inactive
same,Potency,[12],inactive
same,Potency,[13],inactive
same,Potency,[14],inactive
same,Potency,[15],inactive
same,Potency,[16],inactive
same,Potency,[17],inactive
same,Potency,[18],inactive
same,Potency,[19],inactive
same,Potency,[20],inactive
same,max response,[1],-7.79%
same,max response,[2],-4.75%
